Measured values reported in PubChem BioAssay (EPA / NIEHS).
Inconclusive results are not listed. Activity calls are given as the source filed them. The calls were made as follows, unless noted: active = hit-call score of the fitted dose curve at least 0.9, where 1 is the maximum; inactive = score below 0.9.

Legend:
[1] = tested on: Brachyury (BRA) Protein Expression, Deisenroth Lab, TBXT (gene 6862); test: CCTE_Deisenroth_DEVTOX-GLR_legacy_Bra: (Legacy) CCTE's DevTox GLR-Endo Assay Evaluation of Brachyury (BRA) Protein Expression, Deisenroth Lab (AID 2284329)
How it was run: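 RUES2-GLR human pluripotent cells are differentiated for 48 h and receive two chemical exposures 24 h apart, at 10 concentrations from 1 nM to 200 uM. Cells are fixed, nuclei stained and imaged. Bra+ cells are those with mean Bra intensity over 5x BMAD above the pluripotent control median, expressed as a percentage of cell count, after subtracting the 0.2% DMSO control median.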

[2] = CCTE_Deisenroth_DEVTOX-GLR_legacy_CellCount: (Legacy) Viability Assessment in CCTE's DevTox GLR-Endo Assay, Deisenroth Lab (AID 2284331); details: actives raise or lower the signal
How it was run: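 Nuclei count by fluorescence high-content imaging (5 fields/well) after 48 h differentiation of RUES2-GLR cells. Two exposures, 24 h apart; 1 nM - 200 uM series; n=4. Bidirectional fit vs DMSO.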

[3] = tested on: SRY-box transcription factor 17 (SOX17) Protein Expression, Deisenroth Lab, SOX17 (gene 64321); test: CCTE_Deisenroth_DEVTOX-GLR_legacy_Sox17: (Legacy) CCTE's DevTox GLR-Endo Assay Evaluation of SRY-box transcription factor 17 (SOX17) Protein Expression, Deisenroth Lab (AID 2284341); details: actives raise or lower the signal
How it was run: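 RUES2-GLR human pluripotent cells, seeded 24 h, then differentiated 48 h in defined media with two chemical exposures 24 h apart (1 nM - 200 uM, 10 points). Sox17+ fraction from high-content fluorescence imaging; bidirectional fit versus 0.2% DMSO.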

[4] = tested on: SRY-box transcription factor 2 (SOX2) Protein Expression, Deisenroth Lab, SOX2 (gene 6657); test: CCTE_Deisenroth_DEVTOX-GLR_legacy_Sox2: (Legacy) CCTE's DevTox GLR-Endo Assay Evaluation of SRY-box transcription factor 2 (SOX2) Protein Expression, Deisenroth Lab (AID 2284346)
How it was run: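 RUES2-GLR human pluripotent cells were differentiated for 48 h with two chemical doses 24 h apart, over 1 nM-200 uM. Sox2+ cells were those above 5x BMAD of the endoderm-control median; percent Sox2+ minus the 0.2% DMSO median was used, from n=4 replicates.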

[5] = tested on: SRY-box transcription factor 2 (SOX2) Protein Expression, Deisenroth Lab, SOX2 (gene 6657); test: CCTE_Deisenroth_DEVTOX-GLR_Endo_SOX2: CCTE's DevTox GLR-Endo Assay Evaluation of SRY-box transcription factor 2 (SOX2) Protein Expression, Deisenroth Lab (AID 2284412; active = hit-call score of the fitted dose curve at least 0.9, where 1 is the maximum)
How it was run: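 RUES2-GLR human pluripotent cells were seeded 24 h, then differentiated 48 h with two chemical exposures 24 h apart. Cells were fixed, nuclei stained and imaged by high-content microscopy. Endpoint is %SOX2+ cells over cell count, minus 0.2% DMSO control; 10-point series 1 nM–200 uM.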

[6] = tested on: SRY-box transcription factor 17 (SOX17) Protein Expression, Deisenroth Lab, SOX17 (gene 64321); test: CCTE_Deisenroth_DEVTOX-GLR_Endo_SOX17: CCTE's DevTox GLR-Endo Assay Evaluation of SRY-box transcription factor 17 (SOX17) Protein Expression, Deisenroth Lab (AID 2284413)
How it was run: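 RUES2-GLR human pluripotent cells were differentiated toward endoderm for 48 h and received two compound doses 24 h apart (1 nM - 200 uM, 10 points). High-content imaging of fixed cells gave the percent SOX17+ cells per cell count, expressed as percent change versus 0.2% DMSO.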

[7] = tested on: Brachyury (BRA) Protein Expression, TBXT (gene 6862); test: CCTE_Deisenroth_DEVTOX-GLR_Endo_BRA: CCTE's DevTox GLR-Endo Assay Evaluation of Brachyury (BRA) Protein Expression, Deisenroth Lab (AID 2284417)
How it was run: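 RUES2-GLR human pluripotent cells, seeded 24 h, then differentiated 48 h in defined media with two chemical exposures 24 h apart (10-point series, 1 nM - 200 uM). Fixed, nuclear-stained, imaged; endpoint is percent BRA+ cells minus 0.2% DMSO control.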

[8] = CCTE_Deisenroth_DEVTOX-GLR_Endo_CellCount: Viability Assessment in CCTE's DevTox GLR-Endo Assay, Deisenroth Lab (AID 2284420)
How it was run: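 Measured 48 h after dosing: fluorescent nuclei counted by imaging in human RUES2-GLR cells under defined differentiation media, tested at 1 nM - 200 uM. Values are percent cell-count change relative to 0.2% DMSO.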

[9] = tested on: SRY-box transcription factor 17 (SOX17) Protein Expression, Deisenroth Lab, SOX17 (gene 64321); test: CCTE_Deisenroth_DEVTOX-GLR_Pluri_SOX17: CCTE's DevTox GLR-Pluri Assay Evaluation of SRY-box transcription factor 17 (SOX17) Protein Expression, Deisenroth Lab (AID 2284427; active = hit-call score of the fitted dose curve at least 0.9, where 1 is the maximum)
How it was run: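 Using an inducible fluorescent SOX17 reporter in human pluripotent RUES2-GLR cells, compounds (1 nM - 200 uM) were given twice over 48 h differentiation. Percent SOX17+ cells minus DMSO control came from high-content image analysis.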

[10] = tested on: SRY-box transcription factor 2 (SOX2) Protein Expression, Deisenroth Lab, SOX2 (gene 6657); test: CCTE_Deisenroth_DEVTOX-GLR_Pluri_SOX2: CCTE's DevTox GLR-Pluri Assay Evaluation of SRY-box transcription factor 2 (SOX2) Protein Expression, Deisenroth Lab (AID 2284428)
How it was run: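 Percent SOX2+ RUES2-GLR cells, determined by fluorescence microscopy after 48 h and two 24-h-interval chemical exposures spanning 1 nM–200 uM, served as the endpoint. Values are expressed relative to 0.2% DMSO; total cell counts assessed viability.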

[11] = CCTE_Deisenroth_DEVTOX-GLR_Pluri_CellCount: Viability Assessment in CCTE's DevTox GLR-Pluri Assay Evaluation of Total Cell Counts, Deisenroth Lab (AID 2284430)
How it was run: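 RUES2-GLR human pluripotent cells, seeded 24 h, then differentiated 48 h with two chemical exposures 24 h apart; 10-point series 1 nM - 200 uM. Fixed, nuclear-stained, imaged (5 fields/well); nuclei count as % change vs 0.2% DMSO.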

[12] = tested on: Brachyury (BRA) Protein Expression, Deisenroth Lab, TBXT (gene 6862); test: CCTE_Deisenroth_DEVTOX-GLR_Pluri_BRA: CCTE's DevTox GLR-Pluri Assay Evaluation of Brachyury (BRA) Protein Expression, Deisenroth Lab (AID 2284429; active = hit-call score of the fitted dose curve at least 0.9, where 1 is the maximum)
How it was run: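 RUES2-GLR human pluripotent cells differentiated 48 hours with two chemical exposures 24 hours apart, 10-point series 1 nM–200 uM. Fixed, nuclear-stained, imaged; endpoint is percent BRA+ cells minus 0.2% DMSO control.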

Measured: outcome

CC1(C)S[C@@H]2[C@H](NC(=O)Cc3ccccc3)C(=O)N2[C@H]1C(=O)O
not listed: [12]
inactive: all other assays above

Nc1nc2c(ncn2COCCO)c(=O)[nH]1
not listed: [5]
inactive: all other assays above
